Our source for the inhibition values is PubChem BioAssay AID727 (The Scripps Research Institute Molecular Screening Center, 2007).

In all, about 97,000 compounds went through this assay and about 810 (0.84%) were called active. Shown is part of a subset that was picked to be rich in actives. Values without a mark were called inactive. Rule as the data show it: active = inhibition above about 19%; inactive = the rest.

In this experiment the target is Focal adhesion kinase 1 (Homo sapiens) (UniProt Q05397). The experiment is described as follows: FAK kinase inhibitors, primary screen, biochemical (AID 727).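 Also: 0% = DMSO and 100% = reference compound high control.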 The conditions noted are these: biochemical FAK kinase activity assay; stronger effect = higher value;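 tested at 7 µM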.
Sequence of Focal adhesion kinase 1 (Homo sapiens) (Q05397 whole entry, looked up): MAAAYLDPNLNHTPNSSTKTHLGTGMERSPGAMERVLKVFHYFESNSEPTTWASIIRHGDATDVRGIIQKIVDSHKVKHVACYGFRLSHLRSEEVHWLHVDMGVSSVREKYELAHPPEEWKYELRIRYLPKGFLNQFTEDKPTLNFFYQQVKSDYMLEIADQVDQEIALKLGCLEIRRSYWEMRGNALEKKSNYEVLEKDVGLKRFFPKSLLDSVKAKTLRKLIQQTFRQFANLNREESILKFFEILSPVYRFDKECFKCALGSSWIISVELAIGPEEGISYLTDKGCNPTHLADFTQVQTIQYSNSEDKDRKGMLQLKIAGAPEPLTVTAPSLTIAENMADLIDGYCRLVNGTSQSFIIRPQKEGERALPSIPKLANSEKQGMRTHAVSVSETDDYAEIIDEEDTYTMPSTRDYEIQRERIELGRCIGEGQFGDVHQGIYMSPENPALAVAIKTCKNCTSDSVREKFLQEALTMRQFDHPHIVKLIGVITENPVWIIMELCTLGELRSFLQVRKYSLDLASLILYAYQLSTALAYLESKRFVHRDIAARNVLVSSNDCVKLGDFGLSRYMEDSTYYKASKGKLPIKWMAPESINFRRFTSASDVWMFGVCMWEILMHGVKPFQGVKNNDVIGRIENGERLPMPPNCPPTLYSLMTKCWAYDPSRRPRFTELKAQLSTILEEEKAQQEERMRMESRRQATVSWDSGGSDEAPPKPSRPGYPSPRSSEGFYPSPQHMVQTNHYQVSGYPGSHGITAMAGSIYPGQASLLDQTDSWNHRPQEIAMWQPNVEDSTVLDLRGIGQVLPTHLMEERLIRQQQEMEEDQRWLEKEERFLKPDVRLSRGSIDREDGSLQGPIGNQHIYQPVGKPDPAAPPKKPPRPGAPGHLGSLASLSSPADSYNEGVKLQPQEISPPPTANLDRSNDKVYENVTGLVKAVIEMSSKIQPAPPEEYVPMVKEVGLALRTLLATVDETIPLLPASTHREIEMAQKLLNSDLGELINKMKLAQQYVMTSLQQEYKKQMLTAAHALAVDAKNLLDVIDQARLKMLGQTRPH
With `O=c1c2ccccc2c(-c2ccc(F)cc2)nn1-c1ccc(C(F)(F)F)cc1`, the inhibition was -9.67%.

Consider `CCCCNC(=O)C1CCCNC1=O` (stereo unspecified), for which the inhibition was -0.32%.

`CCc1ccccc1NC(=O)CSc1nnc([C@@H](NC(=O)OC(C)(C)C)C(C)CC)o1` (stereo partly specified): the inhibition is 25.9% (active).

`Cc1cc(C)nc(-n2nc(C)cc2NC(=O)c2ccc(Br)o2)n1`: the inhibition was 19.6% (active).

As for `Cn1c(SCC(=O)C(C)(C)C)nnc1-c1ccccn1`, the inhibition was -1.08%.

Consider `S=c1[nH]nc(-c2ccco2)n1/N=C/c1ccc(Br)s1`, for which the inhibition was 15.6%.

Turning to `O=C(/C=C/c1ccco1)Nc1cccc(-c2nc3ccccc3[nH]2)c1`, the inhibition is 1.17%.

For the compound `CCN(CC)S(=O)(=O)c1cc([N+](=O)[O-])ccc1NNC(=O)Nc1ccccc1`, the inhibition was 22.7% (active).

For the compound `Cc1nn(-c2ccccc2)c(Cl)c1C(=O)Nc1ccccc1`, the inhibition is 1.43%.

On to `Brc1ccc(/C=N/N2CCN(C3c4ccccc4-c4ccccc43)CC2)s1`, for which the inhibition is -1.5%.

`NC(=O)c1ncc(C(F)(F)F)cc1Oc1ccc(F)cc1`: the inhibition was 1.7%.

Take `CCOc1ccc(N=Cc2c(O)n(-c3cccc(C)n3)c(=O)c3ccccc23)cc1`: the inhibition is -4.03%.

For the compound `O=C(c1ccc2c(c1)C(=O)N(c1ccc(Cl)cc1)C2=O)N1CCN(c2ccccn2)CC1`, the inhibition was 22.9% (active).

Consider `Cc1no[n+]([O-])c1COc1ccccc1/C=C1\NC(=S)NC1=O`, for which the inhibition is 1.38%.

For the compound `Cc1c(NC(=O)c2cc(-c3ccc(Cl)s3)nc3ccccc23)c(=O)n(-c2ccccc2)n1C`, the inhibition was 2.95%.

Consider `CC(=NCc1ccco1)C1=C(O)c2ccccc2C1=O`, for which the inhibition is 27.9% (active).

With `Oc1ccc(-c2onc3ccc(Cl)cc23)cc1`, the inhibition was 5.87%.

`Cc1cc(NC(=O)Nc2ccccc2)n(-c2ccccc2)n1`: the inhibition is -1.43%.

With `COc1ccc(-c2[nH]nc(-c3ccccc3)c2-c2nc3ccccc3[nH]2)cc1`, the inhibition was -5.4%.

On to `CCc1ccc2nc3sc(C(=O)Nc4nnc(CC)s4)c(N)c3cc2c1`, for which the inhibition was 33.3% (active).

Turning to `CCc1ccc(CNC(=O)C2CC(=O)N(CCc3ccc(C)cc3)C2)cc1` (stereo unspecified), the inhibition is -1.09%.

As to `FC(F)(F)c1cccc(NC(=S)Nc2cccc(Cl)c2)c1`, the inhibition is -0.91%.

As to `Cc1cc(NC(=O)c2cnn3cccnc23)n(-c2ccccc2)n1`, the inhibition was 20.4% (active).

`COc1cc(C2CC(=O)c3cnc(NC(C)=O)nc3C2)cc(OC)c1OC` (stereo unspecified): the inhibition was 0.08%.

For `COc1cc(C(=O)Nc2nccs2)cc(OC)c1OC`, the inhibition is -2.65%.

For `O=C(Nc1ccc(Cl)cn1)c1cnn2cccnc12`, the inhibition was 5.62%.

As for `Nn1c(Cc2cccc3ccccc23)nnc1SCC(=O)N1CC(=O)Nc2ccccc21`, the inhibition was -1.43%.

For `C#CCN(N(C)c1ncc(C(F)(F)F)cc1Cl)S(=O)(=O)c1ccc2ccccc2c1`, the inhibition is -0.5%.

With `O=C(O)CCC(=O)NCc1ccc(C(=O)O)cc1`, the inhibition was -0.4%.

Turning to `Cc1cccc(-n2nc3c(c2NC(=O)c2ccc(Br)o2)CSC3)c1C`, the inhibition is -10.1%.

With `CCN1C(=O)/C(=C\N2CCOCC2)SC1=S`, the inhibition was -1.1%.

Turning to `CCNC(=O)c1sccc1-n1cccc1`, the inhibition is -1.65%.

As to `CCOC(=O)CSc1nc2ccc(C)cc2[nH]1`, the inhibition is -1.86%.

On to `O=C(CSc1nnnn1-c1ccccc1)NCc1ccco1`, for which the inhibition was 5.37%.

As for `CC(=C1C(=O)c2ccccc2C1=O)N1CCN(c2ccccn2)CC1`, the inhibition is -0.27%.

`CCN(CC)S(=O)(=O)c1ccc(N(C)Cc2ccc(C(F)(F)F)cc2)nc1`: the inhibition was -0.16%.
